105 compounds from ChEMBL document CHEMBL4513216, “Probing the Open Global Health Chemical Diversity Library for Multistage-Active Starting Points for Next-Generation Antimalarials” (ACS Infect Dis, 2020) can be followed below.

The structures appear in SMILES notation. Screen size: about 68,000 compounds; about 2,700 (4%) showed an effect of 50% or more. Many of the other results were omitted from the sample, so strong results are more common in it than they were.

The subject of this test is Plasmodium berghei. The test can be described thus: Screen against P. berghei liver stage (PbLuc), transformed with Luciferase, at 2uM. The class given is functional, HepG2. As to conditions: tested at 2 uM.
Regarding `CN1CCN(Cc2ccccc2Oc2ccc(C(N)=O)cn2)CC1`, the INHIBITION was 8.73%.
`CCc1ccc(S(=O)(=O)Nc2ccn(CC(=O)OC)n2)cc1`: the INHIBITION is 11.9%.
With `CN(C)c1ncc(CNC2CC(=O)N(CCc3cccc(Cl)c3)C2)s1` (stereo not given), the INHIBITION stood at 35.26%.
For the compound `CC(Cn1ccnc1)NC(=O)N1CCN(Cc2ccco2)CC1` (stereo not given), the INHIBITION is given as 32.64%.
For the compound `O=C1CC(c2ccncc2)C2(CCN(CC3CC3)CC2)N1` (stereo not given), the INHIBITION turned out to be 22.2%.
For the compound `COc1ccc2c(C)c(C(=O)NCC3CN(S(C)(=O)=O)CCO3)oc2c1` (stereo not given), the INHIBITION is reported as 60.71%.
`CCN(Cc1noc(C2CC2)n1)C(=O)c1onc2ccccc12`: the INHIBITION turned out to be 51.31%.
The same measure for `Cc1nnc(SCC(=O)N2CCc3[nH]nc(C4CCC4)c3C2)o1`: 22.34%; for `CCc1cn[nH]c1C1CCCN(C(=O)c2cc(C(C)C)on2)C1` (stereo not given): 22.34%.
Then `Cc1cnn(CCNCc2cccnc2)c1`, with 0.9%; and `Cc1nnc(CNC(=O)[C@@H]2C[C@H](NC(=O)C(C)(C)C)CN2C)[nH]1`, with -4.77%; and `Nc1ccnc(N2CCCC(CO)(Cc3cccc(Cl)c3)C2)n1` (stereo not given), with 57.51%.
In the case of `Cc1cc(C)c2[nH]c(=O)c(CN3CCCC4(C3)CN(C)C(=O)O4)cc2c1` (stereo not given), the INHIBITION is 15.08%.
Regarding `Cc1cccc(NCCNc2ccc(C#N)cn2)n1`, the INHIBITION turned out to be 60.79%.
Then `Cc1ccc(C(=O)N2CCn3cc(CN(C)Cc4ccco4)nc3C2)o1`, with -40.76%; and `CN(C)c1ncccc1CNc1cc(N2CCCC2CO)ncn1` (stereo not given), with -1.02%.
As for `Cc1cc(C)n(CC(C)NC(=O)C2(c3ccccc3F)CC2)n1` (stereo not given), the INHIBITION turned out to be -45.89%.
Take `CN(C)CCN(C)C(=O)Cn1cccc2cc(-c3ccc(F)cc3)nc1-2`: the INHIBITION is recorded as 31.81%.
The same measure for `O=C(NCCN1CCOC1=O)c1cc(-c2ccccc2)on1`: 9.85%.
For `O=C1CCC2(CCCN(Cc3ccccc3F)C2)N1CC1CC1` (stereo not given), the INHIBITION stood at 70.48%.
Turning to `CC(C)(C)n1cc(C(=O)O)c(-c2ccc(F)cc2F)n1`, the INHIBITION is recorded as 52.98%.
Then `O=C(Cc1cccnc1)N1CCCC(n2cncn2)C1` (stereo not given), with -7.82%; and `O=C(NCCNc1ncccn1)C1CC(=O)N(Cc2ccccn2)C1` (stereo not given), with 35.65%.
Take `COCCC1(CNC(=O)NCC2CCCN(C)C2)CCCC1` (stereo not given): the INHIBITION was -24.61%.
With `Cc1csc(N2CCN(C(=O)NCCNc3ncccn3)CC2)n1`, the INHIBITION was -10.6%.
Regarding `Cc1ccc2[nH]c(CN(C)c3cc(CCN)nc(C)n3)nc2c1`, the INHIBITION came out at -56.42%.
Consider `Cn1cc(C(=O)NCCc2ccc(OC3CCCC3)cc2)ccc1=O`, for which the INHIBITION is -25.78%.
Consider `Cc1n[nH]c(C)c1C1CCCN1C(=O)c1coc(Br)c1` (stereo not given), for which the INHIBITION is 28.43%.
In the case of `NCC1[C@H]2CN(CCc3ccccc3)C[C@@H]12` (stereo not given in full), the INHIBITION is reported as -7.41%.
As for `CCC(=O)NC(C)c1ccccc1C` (stereo not given), the INHIBITION is listed as -6.19%.
In the case of `COc1ccc(C(=O)NC2CC2)c(OC2CCN(C(C)CO)CC2)c1` (stereo not given), the INHIBITION came out at -8.53%.
Regarding `COc1cccc(C(=O)N2CCOCC2CN(C)C)c1OC` (stereo not given), the INHIBITION was 31.55%.
Then `Cc1cc(C(=O)N2CCC3(CC2)CN(CCN(C)C)C(=O)O3)nc(C)n1`, with 59.03%; and `Cc1ccc(NC2CCN(C(=O)c3ccc(C)o3)CC2)nn1`, with -47.54%.
Then `Cn1cc(CN2CCCC23CCN(C(=O)c2cccn2C)CC3)cn1`, with 1.42%.
Regarding `COc1cccc(C(O)CNC(=O)CC2CCCCC2)c1` (stereo not given), the INHIBITION was 51.96%.
For the compound `O=C(c1ccc(S(=O)(=O)NCC(F)F)cc1)N1CC[C@H]2CNC[C@H]21`, the INHIBITION is on record as 26.74%.
Turning to `CCC(=O)N1CCCC(c2cc(Nc3ncccn3)nc(C)n2)C1` (stereo not given), the INHIBITION came out at 11.08%.
Take `c1ccc(CCN2CCCC2c2cccc(Nc3nccs3)n2)cc1` (stereo not given): the INHIBITION is given as 30.29%.
Consider `CC(C)C(=O)N1CCC2(CC1)NC(=O)[C@H]1CN(Cc3cccnc3)C[C@H]12`, for which the INHIBITION came to 37.54%.
With `Cn1ncnc1NCc1ccccc1Cl`, the INHIBITION was found to be 6.75%.
Take `CCc1nc(C2CCCN2Cc2nnc(C3CCC3)o2)no1` (stereo not given): the INHIBITION is listed as 16.26%.
On to `COc1ccc(C2CCCCCN2Cc2nnc(C)o2)cc1` (stereo not given), for which the INHIBITION was found to be 52.83%.
Turning to `CN(CCCNC(=O)NCc1ccncc1)CC(F)(F)F`, the INHIBITION is listed as 21.71%.
For `CC(C)(CO)CCCNC(=O)NC1(c2ccccc2F)CC1`, the INHIBITION is on record as -3.66%.
As for `CC(=O)N1CC2(CCN(C(=O)c3ccc4c(c3)OCCO4)CC2)C1`, the INHIBITION was found to be 65.54%.
The same measure for `O=C1C(NS(=O)(=O)c2ccc(F)cc2)CCN1Cc1ccccc1` (stereo not given): 38.76%.
Turning to `Cc1cc(C)n(CC2(CNC(=O)C(c3ccccc3F)N(C)C)CC2)n1` (stereo not given), the INHIBITION is 55.85%.
The same measure for `CSCc1cccc(S(=O)(=O)NCCCn2ccnc2)c1`: 16.48%; for `CCn1nc(C)c(NC(=O)CN2CC[C@@H](F)C2)c1C`: -28.65%.
As to `Cc1csc(CCCNC(C)CC(=O)Nc2cccc(C)c2C)n1` (stereo not given), the INHIBITION is given as -77.68%.
`O=C(c1sccc1C1CC1)N1CCN(c2nccs2)CC1`: the INHIBITION is -15.54%.
With `CN(Cc1ccncc1)C1CC2(CCN(c3ncc(F)cn3)CC2)C1`, the INHIBITION is listed as -20.67%.
As for `c1ncn(CCNC2CCCN(Cc3noc(C4CC4)n3)C2)n1` (stereo not given), the INHIBITION amounted to 54.29%.
In the case of `COCCN1C[C@@H]2[C@@H](OC)CCN(Cc3ccsc3)[C@@H]2C1`, the INHIBITION is 20.91%.
As to `CC(=O)N(Cc1noc(C)n1)C1CCN(CC(=O)N(C)C2CC2)C1` (stereo not given), the INHIBITION is -3.97%.
Consider `Cc1cccc(CN2CCc3[nH]nc(C(=O)N4CCNC(=O)C4)c3C2)n1`, for which the INHIBITION was 25.04%.
On to `CC1c2ncc(COCC3CC3)n2CCN1C(=O)c1ccnn1C` (stereo not given), for which the INHIBITION was determined as 21.67%.
Then `COc1ccc(C[C@H]2CN(Cc3ccoc3)CC[C@@H]2OC)cc1`, with 17.47%.
As to `CNc1[nH]nc(N)c1NC(=O)c1ccccc1`, the INHIBITION came out at -11.22%.
For `CCCNC(=O)CN1CCN(Cc2csc(C(C)(C)C)n2)CC1`, the INHIBITION worked out at 22.1%.
Turning to `CN(C)C(=O)N1CCO[C@@H]2CC(COCc3cccnc3)C[C@H]21` (stereo not given in full), the INHIBITION is 20.01%.
On to `O=C(COCC1CC1)N1CCCC(n2cncn2)C1` (stereo not given), for which the INHIBITION is listed as 62.46%.
The same measure for `CCn1cnnc1CCNC(=O)c1ccc(Br)cc1F`: -13.8%; for `O=C(NCCCO)C1(N2CCCCC2)Cc2ccccc2C1`: -118.83%.
As for `Cc1nc[nH]c1CN1CCCn2nc(CN3CCC(F)(F)CC3)cc2C1`, the INHIBITION is 8.48%.
Then `CN(C)C1CCCN(C(=O)NCCC(C)(C)C)C1` (stereo not given), with 28.95%.
The same measure for `Cc1cc(NC(=O)c2ccc(F)cc2F)n(C)n1`: -20.8%; for `NC(=O)c1cc(C2CCCN(CCc3ccccn3)C2)n[nH]1` (stereo not given): 58.53%.
Take `CSc1nc(C)cc(N2CCC(c3ncc[nH]3)CC2)n1`: the INHIBITION is listed as -69.92%.
The same measure for `Cc1noc(C)c1-c1cccc(CC2CCN(C(=O)c3cc[nH]n3)C2)n1` (stereo not given): -8.23%; for `CCN(CC)C(=O)C(c1ccccc1)N1CCn2c(C)nnc2C1` (stereo not given): 63.95%.
As for `CC(=O)N1CCN(C(=O)CN2CCCC2c2c(C)nn(C)c2C)CC1` (stereo not given), the INHIBITION came out at 60.6%.
Turning to `CN1CC(=O)N(c2ccccc2)CC12CCN(CCO)C2` (stereo not given), the INHIBITION came to 65.73%.
On to `Cc1ccc(N2CC[C@@H]3O[C@@H](COCc4cccnc4)CC[C@@H]32)nn1`, for which the INHIBITION is on record as -64.19%.
Take `CCc1cnc(CN(C)C2CCN(CCS(C)(=O)=O)C2)o1` (stereo not given): the INHIBITION was -29.5%.
As to `Cc1cc(C)c2c(N(C)CC3CCOC3)ncnc2n1` (stereo not given), the INHIBITION is 27.73%.
Consider `Fc1ccc(-c2noc(C3COCCO3)n2)cc1F` (stereo not given), for which the INHIBITION was -29.82%.
As for `c1csc(CN2CCOCC3(CCN(C4CCOCC4)C3)C2)n1` (stereo not given), the INHIBITION came out at 2.71%.
For `CCN(CC)C1(Cc2cc(-c3cccc(O)c3)on2)COC1`, the INHIBITION stood at 10.08%.
For `CC(C)=CCC/C(C)=C/CN1CCN(C)C2(CCNC(=O)CC2)C1` (stereo not given), the INHIBITION was determined as 43.94%.
Then `NC(=O)NC1CCN(Cc2ccc3c(c2)CCC3)CC1`, with 30.42%; and `CCCc1cc(C(=O)N(C)Cc2cccc3cnccc23)n(C)n1`, with 19.91%.
As to `O=C(C1CC1)N1CCN2C[C@@H](CO)[C@H](c3ccccc3)[C@H]2C1`, the INHIBITION amounted to 14.45%.
Then `CCc1ncc(C(=O)N2CCCCC2Cn2cccn2)s1` (stereo not given), with 63.95%; and `CCC1c2ccsc2CCN1C(=O)NCc1ccccn1` (stereo not given), with -77.99%.
In the case of `CC(C)(C)NC(=O)C1(Cc2ccccc2-c2ccncc2)CCOCC1`, the INHIBITION amounted to 16.55%.
Then `Cc1cc(N(C)C)nc(N2CCN(Cc3nccn3C)CC2)n1`, with 50.61%.
Then `C1CC(c2nnc(CN3CCCC3c3noc(C4CC4)n3)o2)C1` (stereo not given), with 21.43%; and `Cc1noc([C@@H]2C[C@H]3CN(C(=O)C4CCN(C)CC4)C[C@H]3O2)n1`, with 33.12%; and `CN(C)CCNC(=O)CCn1ncc2c(Cl)cccc21`, with 19.92%.
Regarding `O=C(NC1CC1)N1CCC2(CC1)C(=O)NCCN2Cc1ccccc1`, the INHIBITION is reported as -11.54%.
As for `N[C@@H]1CC[C@H](C(=O)NCCn2cc(Cl)cn2)C1`, the INHIBITION is 61.95%.
For `CC(C)N1CCOCC2(CCCN(C(=O)c3cncn3C)C2)C1` (stereo not given), the INHIBITION is listed as 9.1%.
On to `CC(C)(CO)NCc1nn(Cc2ccccc2)nc1-c1ccccc1`, for which the INHIBITION turned out to be -34.52%.
As to `N#Cc1cn(C2CC2)c(=O)n(CC(O)c2ccc(Cl)cc2)c1=O` (stereo not given), the INHIBITION is 28.33%.
`Cc1ccc2nc(C(=O)N3C[C@@H](C(=O)O)[C@H](c4cccnc4)C3)cn2c1`: the INHIBITION amounted to 1.52%.
As for `Cc1[nH]c2ccc(CNc3cc(C(=O)NC(C)C)ccn3)cc2c1C`, the INHIBITION is 15.46%.
The same measure for `COc1ccc(C(C)NCc2nnc(C)s2)cc1F` (stereo not given): 52.98%; for `Cc1cccc(N2CCN(C(=O)NC(C)c3nncn3C)CC2)c1` (stereo not given): 48.64%; for `Cc1nn(C)c(C)c1C1CCCN1Cc1nc(-c2cccs2)no1` (stereo not given): 45.83%.
Take `NC(=O)c1cc(C2CCCN(C(=O)CCc3ccccn3)C2)n[nH]1` (stereo not given): the INHIBITION was -0.71%.
On to `COc1ccc(CN2CC[C@H]3[C@H]2CC(=O)N3Cc2cccc(C)n2)cc1`, for which the INHIBITION is recorded as 3.55%.
`CCc1nsc(N2CCN(C(=O)COc3ccccc3)CC2)n1`: the INHIBITION is given as 61.82%.
As to `CC(Cc1ccccc1F)C(=O)Nc1ccc(OCCC(N)=O)cc1` (stereo not given), the INHIBITION was found to be -11.88%.
